This note sets out measurements from PubChem BioAssay AID1508619 (National Center for Advancing Translational Sciences (NCATS), 2020).

Inconclusive results are not listed. Values without a mark were called inactive. The source made the active and inactive calls. The call rests on the fitted dose curve; in most records, active means well fitted inhibition curve with a large enough effect; inconclusive means small, poorly fitted or top-dose-only effect; inactive means no such curve, though single readings can be large or run the other way.
On the % scale 0 is the no-effect control and ±100 the full control effect; potency means the concentration at half of the fitted maximal effect.

The nature of the assay: Counterscreen qHTS for Identification of Calcium Integrin Binding Protein 1 (CIB1) Competitor. As to conditions: series mostly up to 114 µM; activity, negative = inhibition: at the top concentration. The source says: Assay Provider: Ulhas P. Naik, PhD
Sidney Kimmel Medical College
Thomas Jefferson University, Philadelphia, PA
Primary function of platelets is to maintain hemostasis. At the site of vascular injury, platelets adhere to adhesive proteins such as collagen and von Willebrand factor. Adherent platelets are activated and generate soluble platelet agonists such as thrombin, ADP and thromboxane A2. Following exposure of circulating platelets to these agonists, results in platelet shape change, granule secretion and activation of platelet integrin alphaIIb-beta3. Ligand binding to activated integrin alphaIIb-beta3 triggers outside-in signaling, leading to platelet aggregation, stabilization of platelet plug, and clot retraction. Upon atherosclerotic plaque rupture also causes platelet plug formation, which underlies a number of cardiovascular diseases such as myocardial infraction and stroke. A number of anti-platelet drugs such as aspirin, clopidogrel, prasugrel, vorapaxar, and eptifibatide are currently available to prevent the thrombotic complications. However, these anti-platelet agents have several limitations including inherent variability in individual responses, developing resistance, and serious bleeding side effects. For these reasons they are not suitable for long-term protection. Based on the experiences with current anti-platelet drugs, it appears that the most useful therapeutic approach is to intersect the secondary responses such as integrin outside-in signaling or recruitment of platelets by TxA2 and secreted ADP. Compounds, which can largely preserve the primary hemostatic function of platelets but inhibit secondary response will be most desired therapeutic agents for treatment of cardiovascular disease.
CIB1 is a calcium integrin binding protein, which specifically interact with the alphaIIb subunit of integrin alphaIIb-beta3. Binding of CIB1 to alphaIIb regulates the outside-in signaling in platelets, which is needed for thrombus stabilization and thrombus growth. […] Therefore, we propose that discovery of a small molecule that can prevent the association of CIB1 and alphaIIb-beta3 will be a potential anti-platelet agent that can block the thrombus formation without undue effect on hemostasis.
To develop fluorescence polarization (FP) assay using fluorescently labeled alphaIIb peptide and CIB1 protein. Using FP assay characterize the binding affinity, competitive inhibition, and acceptable Z factor (0.5 to1) in order to perform the HTS to identify small molecule compound that can prevent CIB1 binding to platelet integrin alphaIIb-beta3. Active compounds were re-acquired and validated using confirmatory and counterscreens (using 100 nM scrambled peptide).
[1] Naik MU, Nigam A, Manrai P, et al. CIB1 deficiency results in impaired thrombosis: the potential role of CIB1 in outside-in signaling through integrin alpha IIb beta 3. J Thromb Haemost. 2009;7(11):1906-1914. doi:10.1111/j.1538-7836.2009.03581.
SEQUENCE No. (1, 2, 3, etc.); […] (e.g., Cells, Incubation, Reagent, etc.); VALUE and DESCRIPTION.
1; Reagent; 3 uL; Protein or buffer (4/3x)
2; Compound; 46 nL; Control inhibitor / compound library
3; Time; 15 min; Room temperature incubation
4; Reagent; 1 uL; Fluorescent labeled peptide (4x)
5; Time; 1000 rpm; Centrifuge
6; Time; 15 min; Room temperature incubation
7; Detection; Ex 480/ Em 540; ViewLux Fluorescence Read
NOTES (numbers refer to sequence above)
1; Protein Mixture: C1B1-GST (final concentrations of 1 uM). Buffer composition: 5 mM HEPES pH 7.4, 125 mM NaCl, 5 mM CaCl2, 0.01% Tween20.
2; Control Inhibitor: unlabeled peptide (final concentration range 17.4 nM to 572 uM). Compound Library final concentration range 18.3 nM to 114 uM.
3; Room temperature incubation.
4; Fluorescent Labeled Peptide: FITC-alphaIIb (final concentration of 100 nM). Sequence of Scrambled peptide: Acetyl-[…]-FITC (purity is 95.37%).
6; Room temperature incubation.
[…]
In the case of `O=C1CCCC2=C1C(c1ccncc1)N=C(Nc1nc3ccccc3o1)N2` (stereo not given), the “activity, negative = inhibition” value is -7.67%.

For the compound `N#Cc1ccc(N[S+](=O)([O-])c2ccc(Nc3nc(-c4ccccc4)cs3)cc2)cc1`, the Potency was 44.7 µM (active).

`O=C(O)c1ccccc1SC1=NS(=O)(=O)c2ccccc21`: the “activity, negative = inhibition” value is 7.2%.

Turning to `CCc1oc2ccccc2c1C(=O)c1cc(I)c(O)c(I)c1`, the Potency is 100 µM (active).

For the compound `C[C@H]1COC2=C1C(=O)C(=O)c1c2ccc2c1CCCC2(C)C`, the “activity, negative = inhibition” value was 9.4%.

Turning to `CCCC(=O)c1cc(O)c(O)cc1O`, the Potency was 31.6 µM (active).

As to `C=CCNc1oc(-c2ccc(-c3ccccc3)cc2)nc1C#N`, the “activity, negative = inhibition” value is -5.95%.

For `CO[C@@H]1C(N(C)C(=O)c2ccccc2)C[C@H]2O[C@]1(C)n1c3ccccc3c3c4c(c5c6ccccc6n2c5c31)C(=O)NC4=O` (stereo not given in full), the Potency is 22.4 µM (active).

As for `COC(=O)c1ccc(O)c2ncc(-c3ccc(C(=O)NCCCN(C)C)cc3)cc12`, the “activity, negative = inhibition” value is 174%.

In the case of `COc1ccccc1Nc1cc2ccccc2c(=O)[nH]1`, the Potency is 35.5 µM (active).

With `CCc1oc2ccccc2c1C(=O)c1cc(Br)c(O)c(Br)c1`, the “activity, negative = inhibition” value is 49.1%.

Consider `NC[C@H](O)c1ccc(O)c(O)c1`, for which the Potency result was “inactive”.

In the case of `CC(=O)Nc1sc2c(c1-c1nc3ccccc3s1)CNC2`, the “activity, negative = inhibition” value was -7.25%.

For `Oc1c(Cl)cc(Cl)c(Cl)c1Cc1c(O)c(Cl)cc(Cl)c1Cl`, the “activity, negative = inhibition” value is 87.1%.

`O=c1c2ccccc2nc2sc(NS(=O)(=O)c3ccc4c(c3)CCC4)nn12`: the “activity, negative = inhibition” value was 54.9%.

Take `Cc1ccc(C(=O)Nc2ccc(S(=O)(=O)O)c3cc(S(=O)(=O)O)cc(S(=O)(=O)O)c23)cc1NC(=O)c1cccc(NC(=O)Nc2cccc(C(=O)Nc3cc(C(=O)Nc4ccc(S(=O)(=O)O)c5cc(S(=O)(=O)O)cc(S(=O)(=O)O)c45)ccc3C)c2)c1`: the “activity, negative = inhibition” value was 15.9%.

Regarding `O=C(Cc1ccc(Cl)c(Cl)c1)Nc1ccc(S(=O)(=O)Nc2cccc(C(=O)O)c2)cc1`, the “activity, negative = inhibition” value was 18.5%.

For `O=C(O)c1ccc(O)c2ncc(N3CCC(N4CCOCC4)C3)cc12` (stereo not given), the “activity, negative = inhibition” value was -3.62%.

Turning to `COC(=O)c1cc(Cl)ccc1NS(=O)(=O)C(F)(F)F`, the “activity, negative = inhibition” value is 5.61%.

`COC(=O)c1ccc2c(c1)S(=O)(=O)N=C2Sc1cc(C)ccc1C`: the “activity, negative = inhibition” value was -4.21%.

Turning to `CN(C)CCN1C(=O)c2cccc3cc(N)cc(c23)C1=O`, the “activity, negative = inhibition” value is -17.6%.

Regarding `Cc1cc(C(C#N)c2ccc(Cl)cc2)c(Cl)cc1NC(=O)c1cc(I)cc(I)c1O` (stereo not given), the “activity, negative = inhibition” value was 120%.

Take `O=C1CCCC2=C1C1(CCCOC1)N=C(Nc1nc3ccccc3o1)N2` (stereo not given): the “activity, negative = inhibition” value is -6.27%.

Regarding `COc1ccc(NC(=O)c2[nH]c(C)c(C(C)=O)c2C)cc1[S+](=O)([O-])Nc1ccccc1C#N`, the “activity, negative = inhibition” value is -11%.

As to `O=C1c2ccccc2C(=O)c2c1ccc(O)c2O`, the Potency was 22.4 µM (active).

On to `O=C(O)Cc1ccc(CCNS(=O)(=O)c2ccc(Cl)cc2)cc1`, for which the “activity, negative = inhibition” value was 13.6%.

`CCC(=O)NC(c1cccs1)c1cc(Br)c2cccnc2c1O` (stereo not given): the “activity, negative = inhibition” value was -17.2%.

As for `N#Cc1cnc(NS(=O)(=O)c2ccc(NC(=O)Cc3ccc(Cl)c(Cl)c3)cc2)s1`, the “activity, negative = inhibition” value was 17.8%.

`NC(=O)c1ccnc2c(O)cccc12`: the “activity, negative = inhibition” value is -3.57%.

`Nc1ccc(O)c([N+](=O)[O-])c1`: the Potency was 63.1 µM (active).

Take `CCCCCCCCCCCCCCCC[N+](C)(C)CCN(Cc1ccc(OC)cc1)c1ncccn1`: the “activity, negative = inhibition” value was 73.9%.

Take `Cc1ccc(S(=O)(=O)Nc2cc3c(cc2C(=O)Nc2nc(-c4ccccc4)cs2)OCO3)cc1`: the “activity, negative = inhibition” value was 106%.

Consider `O=Cc1c(-c2ccccc2)no[n+]1[O-]`, for which the “activity, negative = inhibition” value was -2.24%.

Consider `COC(=O)c1ccc(O)c2ncc(-c3ccc(C(=O)N4CCNCC4)cc3)cc12`, for which the “activity, negative = inhibition” value is -23.2%.

As for `O=S(=O)(Nc1nccs1)c1ccc(Nc2nc(-c3ccccc3)cs2)cc1`, the Potency was 50.1 µM (active).

For `CCOc1ccc2nc3cc(N)ccc3c(N)c2c1`, the Potency was 31.6 µM (active).

In the case of `O=c1[nH]sc2cc(Cl)ccc12`, the “activity, negative = inhibition” value was 5.24%.

In the case of `Cc1cnc(-c2ccccc2C(C)C)nc1NCc1ccc(-c2ccc(F)nc2)cc1`, the Potency was 44.7 µM (active).

As for `Cc1cc(=O)oc2cc(SC3=NS(=O)(=O)c4ccccc43)ccc12`, the “activity, negative = inhibition” value is -9.31%.

`OCCOCCN1CCN(C(c2ccccc2)c2ccc(Cl)cc2)CC1` (stereo not given): the “activity, negative = inhibition” value was -12.4%.
